PubChem BioAssay
A number with no mark means an inactive call. For some assays here: Results with a measured potency or affinity are listed apart. Active and inactive are the calls of the source. Unless noted, no rule for the calls is given here.

What was measured:
[1] = antimalarial activity against Dd2 strain (AID 2302;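 active = growth inhibition above 50% at the single 2 µM test dose, taken to imply half-maximal potency below 2 µM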;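 also: 0% = DMSO untreated growth and 100% = chloroquine plus artemisinin killed control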); conditions: P. falciparum Dd2 in RBCs, LDH growth readout, 72 h; at 2 µM; hits give high values
[2] = human hepatoma cell viability loss – ATP luminescence, cytotoxicity control for P. falciparum antimalarial project, primary screen (AID 2303;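 active = inhibition above 50%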;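 also: 0% = DMSO wells and 100% = digitonin-killed cells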); conditions: HepG2 viability, 24-48 h, at 10 µM, hits give high values
[3] = target: L-lactate dehydrogenase (Plasmodium falciparum (isolate CDC / Honduras)) (UniProt Q27743); test: PfLDH activity inhibition – cell lysate, 3D7 strain, counter-screen for P. falciparum growth inhibition project (AID 2304);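 also: 0% = vehicle and 100% = reference inhibitor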; conditions: P. falciparum 3D7 crude extract, LDH APAD/NBT absorbance; at 2 µM; hits give high values
Sequence of L-lactate dehydrogenase (Plasmodium falciparum (isolate CDC / Honduras)) (Q27743 whole entry, looked up): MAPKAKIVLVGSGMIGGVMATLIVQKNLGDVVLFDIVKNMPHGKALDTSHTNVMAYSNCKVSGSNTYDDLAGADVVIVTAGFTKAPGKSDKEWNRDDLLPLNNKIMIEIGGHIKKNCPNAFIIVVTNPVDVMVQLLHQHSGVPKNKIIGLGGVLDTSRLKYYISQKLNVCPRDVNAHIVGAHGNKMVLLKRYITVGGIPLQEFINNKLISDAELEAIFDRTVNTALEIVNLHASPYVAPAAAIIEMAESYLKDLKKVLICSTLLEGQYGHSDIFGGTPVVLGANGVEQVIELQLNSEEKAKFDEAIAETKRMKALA

[4] = inhibition of 3D7 malaria parasite growth – strain 3D7 (AID 2306);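 also: 0% = DMSO wells and 100% = chloroquine plus artemisinin control wells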; conditions: P. falciparum 3D7 erythrocytic growth, LDH absorbance, 72 h; at 2 µM; hits give high values
[5] = target: Calcium-dependent protein kinase 1 (Plasmodium falciparum (isolate 3D7)) (UniProt P62344); test: PfCDPK1 kinase inhibitors, biochemical, TCAMS library (AID 1159585; cut-off not given, nearly all actives have IC50 up to about 0.98 µM;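 also: inhibitors leave more ATP so luminescence rises with inhibition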); conditions: recombinant PfCDPK1, Kinase-Glo ATP depletion luminescence
Sequence of Calcium-dependent protein kinase 1 (Plasmodium falciparum (isolate 3D7)) (P62344 whole entry, looked up): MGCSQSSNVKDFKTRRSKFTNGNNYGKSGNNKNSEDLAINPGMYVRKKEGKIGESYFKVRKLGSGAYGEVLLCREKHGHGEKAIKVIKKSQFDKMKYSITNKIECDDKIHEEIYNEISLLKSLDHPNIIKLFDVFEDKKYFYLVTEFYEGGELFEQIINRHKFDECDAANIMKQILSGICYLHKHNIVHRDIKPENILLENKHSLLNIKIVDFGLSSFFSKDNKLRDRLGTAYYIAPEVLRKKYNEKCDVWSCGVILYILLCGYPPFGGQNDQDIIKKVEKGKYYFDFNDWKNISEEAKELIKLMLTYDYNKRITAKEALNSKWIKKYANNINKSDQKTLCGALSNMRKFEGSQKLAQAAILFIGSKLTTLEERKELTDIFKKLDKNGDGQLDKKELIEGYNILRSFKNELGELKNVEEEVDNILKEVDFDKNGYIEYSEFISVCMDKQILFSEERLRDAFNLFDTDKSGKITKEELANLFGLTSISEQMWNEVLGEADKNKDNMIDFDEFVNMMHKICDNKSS

[6] = target: Plasmodium falciparum protein kinase 6 (PK6, PF3D7_1337100) (UniProt Q8IDW1); test: PfPK6 kinase inhibitors, biochemical, TCAMS library (AID 1159586); conditions: recombinant PfPK6, Kinase-Glo ATP depletion luminescence
Sequence of Plasmodium falciparum protein kinase 6 (PK6, PF3D7_1337100) (Q8IDW1 1-305): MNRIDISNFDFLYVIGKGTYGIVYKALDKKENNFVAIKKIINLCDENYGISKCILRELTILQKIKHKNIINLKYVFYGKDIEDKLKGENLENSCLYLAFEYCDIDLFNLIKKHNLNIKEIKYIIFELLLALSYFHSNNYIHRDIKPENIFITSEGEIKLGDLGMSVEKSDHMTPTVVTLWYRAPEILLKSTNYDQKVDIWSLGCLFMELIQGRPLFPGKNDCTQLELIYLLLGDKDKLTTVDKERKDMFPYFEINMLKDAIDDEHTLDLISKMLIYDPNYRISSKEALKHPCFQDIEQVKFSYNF

[7] = target: Protein kinase 7 (PK7), Plasmodium falciparum 3D7 (PF3D7_0213400) (UniProt Q7YTF7); test: inhibition of Plasmodium PK7 catalytic activity – biochemical, TCAMS antimalarial set, Kinase-Glo luminescence (AID 1159587); conditions: recombinant PfPK7, Kinase-Glo ATP depletion luminescence
Sequence of Protein kinase 7 (PK7), Plasmodium falciparum 3D7 (PF3D7_0213400) (Q7YTF7 1-343): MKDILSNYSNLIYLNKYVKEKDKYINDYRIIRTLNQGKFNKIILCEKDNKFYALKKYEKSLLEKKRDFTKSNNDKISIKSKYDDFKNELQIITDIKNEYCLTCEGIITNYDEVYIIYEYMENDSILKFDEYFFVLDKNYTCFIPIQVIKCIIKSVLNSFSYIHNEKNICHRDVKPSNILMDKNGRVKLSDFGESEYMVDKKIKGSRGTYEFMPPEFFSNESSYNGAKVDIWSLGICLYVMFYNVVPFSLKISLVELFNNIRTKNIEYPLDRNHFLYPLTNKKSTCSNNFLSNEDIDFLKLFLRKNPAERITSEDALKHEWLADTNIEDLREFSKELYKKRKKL

[8] = target: Calcium-dependent protein kinase 4 (Plasmodium falciparum (isolate 3D7)) (UniProt Q8IBS5); test: PfCDPK4 kinase inhibitors, biochemical, TCAMS library (AID 1159588; cut-off not given, nearly all actives have IC50 up to about 0.91 µM); conditions: recombinant PfCDPK4, Kinase-Glo ATP depletion luminescence
Sequence of Calcium-dependent protein kinase 4 (Plasmodium falciparum (isolate 3D7)) (Q8IBS5 whole entry, looked up): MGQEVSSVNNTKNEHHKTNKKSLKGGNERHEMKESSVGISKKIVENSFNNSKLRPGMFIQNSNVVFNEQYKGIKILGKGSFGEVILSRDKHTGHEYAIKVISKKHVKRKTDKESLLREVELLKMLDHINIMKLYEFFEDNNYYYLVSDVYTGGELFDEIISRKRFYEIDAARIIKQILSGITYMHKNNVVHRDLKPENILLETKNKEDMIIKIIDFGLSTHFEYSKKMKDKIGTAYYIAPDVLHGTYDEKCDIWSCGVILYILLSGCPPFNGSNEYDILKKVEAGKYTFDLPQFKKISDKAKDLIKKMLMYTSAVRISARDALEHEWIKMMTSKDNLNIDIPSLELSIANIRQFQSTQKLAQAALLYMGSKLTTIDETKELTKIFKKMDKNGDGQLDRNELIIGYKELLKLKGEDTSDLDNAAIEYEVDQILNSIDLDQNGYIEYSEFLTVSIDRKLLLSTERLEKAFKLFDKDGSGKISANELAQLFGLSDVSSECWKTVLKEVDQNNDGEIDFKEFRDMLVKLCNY

Compound | growth inhibition [1] | inhibition [2] | inhibition [3] [%] | growth inhibition [4] | outcome [5] | outcome [6] | outcome [7] | outcome [8]
CC(C)(C)Nc1cc(C(=O)N[C@@H](Cc2ccccc2)[C@H](O)CNC2CCOCC2)cc(N2CCCCS2(=O)=O)c1 | 98% (active) | -5% | -1 | 99% (active) | inactive | inactive | inactive | inactive
COc1ccc2nc(C)cc(NN=Cc3ccc([N+](=O)[O-])cc3)c2c1 | 70% (active) | -3% | -5 | 103% (active) | inactive | inactive | inactive | inactive
CN1CCN(CCNc2c3ccccc3nc3ccc4ccccc4c23)CC1 | 99% (active) | 22% | -6 | 99% (active) | inactive | inactive | inactive | inactive
Oc1ccc(CCNc2nc(N/N=C/C=C/c3ccc(Cl)cc3)nc(N3CCNCC3)n2)cc1 | 52% (active) | 17% | 2 | 98% (active) | inactive | inactive | inactive | inactive
O=C(Nc1cc(Cl)ccc1O)c1cc(-c2ccccc2O)no1 | 79% (active) | -7% | 2 | 95% (active) | inactive | inactive | inactive | inactive
O=C(Nc1ccc(Cl)cc1)c1cc(Cl)ccc1NC(=O)C1(c2ccc(Cl)cc2)CCCC1 | 29% | 13% | -4 | 85% (active) | inactive | inactive | inactive | inactive
c1ccc(CNCc2ccc(-c3ccc(-c4nc5ccccc5[nH]4)cc3)cc2)cc1 | 93% (active) | 32% | 1 | 101% (active) | inactive | inactive | inactive | inactive
CCOC(=O)c1ccc(NC(=O)Nc2ccc(-c3ccc(-c4nc5ccc(C(F)(F)F)cc5[nH]4)cc3)cc2)cc1 | 52% (active) | 20% | -2 | 102% (active) | inactive | inactive | inactive | inactive
C[C@@H](CC1CCCCC1)OC(=O)N(C)[C@H]1CCN(C#N)C1 | 62% (active) | 4% | -6 | 84% (active) | inactive | inactive | inactive | inactive
O=C(/C=C/c1ccc(Cl)c(Cl)c1)NCCCCCN1CCCC(CNS(=O)(=O)c2ccc(F)cc2)C1 (stereo not given) | 7% | 56% (active) | 1 | 91% (active) | inactive | inactive | inactive | inactive
CCc1sc(-c2ccc(C(C)(C)C)cc2)nc1C(=O)NCCCN1CCCC1=O | 69% (active) | 0% | -5 | 84% (active) | inactive | inactive | inactive | inactive
CN1CCC(NCc2ccc(-c3cccc(S(=O)(=O)NCC4CCCO4)c3)cc2)CC1 (stereo not given) | 0% | 8% | -1 | 90% (active) | inactive | inactive | inactive | inactive
CC(C)c1ccc(CN2CCCCC(NC(=O)c3cc(-c4cccc(F)c4)cs3)C2)cc1 (stereo not given) | 13% | 6% | 1 | 94% (active) | inactive | inactive | inactive | inactive
CCN(CC)CCOc1ccc(C(O)(C#CC(O)(c2ccc(OCCN(CC)CC)cc2)c2ccc([N+](=O)[O-])cc2)c2ccc([N+](=O)[O-])cc2)cc1 (stereo not given) | 97% (active) | 55% (active) | 3 | 98% (active) | inactive | inactive | inactive | inactive
CCCC(C)Nc1nc(C)cc(N[C@@H](Cc2ccccc2)C(=O)NCc2ccc(C)cc2)n1 (stereo not given in full) | 93% (active) | 22% | 5 | 101% (active) | inactive | inactive | inactive | inactive
O=C(c1cc(C(=O)NC2CCCCC2)c(=O)n(C2CCCCC2)c1)c1cc(F)ccc1O | 98% (active) | 22% | -2 | 99% (active) | inactive | inactive | inactive | inactive
O=C(NC1CCN(c2ncc(C(F)(F)F)cc2Cl)CC1)c1cccs1 | 65% (active) | 15% | -1 | 84% (active) | inactive | inactive | inactive | inactive
O=C(N[C@@H](Cc1ccccc1)[C@H](O)CNC1CCCc2ccccc21)c1cc(C2CCCC2)cc(N2CCCC2=O)c1 (stereo not given in full) | 99% (active) | 31% | -7 | 97% (active) | inactive | inactive | inactive | inactive
NC(=O)c1cnc2ccc(-c3cncs3)cc2c1Nc1ccc(F)c(Cl)c1 | 99% (active) | 3% | 6 | 97% (active) | inactive | inactive | inactive | inactive
CCCCCOc1ccc(C=NNc2nc(-c3ccccc3)cc(=O)[nH]2)cc1 | 86% (active) | 0% | -2 | 88% (active) | inactive | inactive | inactive | inactive

Compound | growth inhibition [1] | inhibition [2] | inhibition [3] [%] | growth inhibition [4] | outcome [5] | outcome [6] | outcome [7] | outcome [8]
CN(C)CCC1CCN(CCS(=O)(=O)c2cccc(Nc3ncc(-c4cccc(F)c4)cn3)c2)CC1 | 12% | 59% (active) | -2 | 96% (active) | inactive | inactive | inactive | inactive
Cc1cccc2[nH]c(-c3ccc(-c4cccc(NC(=O)Nc5ccc6c(c5)OCO6)c4)cc3)nc12 | 39% | 28% | -8 | 100% (active) | inactive | inactive | inactive | inactive
COc1ccccc1N1CCN(c2cccc(F)c2C#N)CC1 | 59% (active) | -2% | -2 | 85% (active) | inactive | inactive | inactive | inactive
CCCN(CC1CC1)c1ncc(-c2ccccc2CNCc2ccccc2O)cn1 | 98% (active) | 4% | -4 | 100% (active) | inactive | inactive | inactive | inactive
Cn1cnnc1Sc1ccc(CN2CCOc3ccc(C4=CCCCC4)cc3C2)o1 | 97% (active) | 1% | 3 | 98% (active) | inactive | inactive | inactive | inactive
c1ccc(CCNc2ncnc3c2[nH]c2ccccc23)cc1 | 94% (active) | 50% (active) | -1 | 95% (active) | inactive | inactive | inactive | inactive
CC(C)C[C@H]1C(=O)N[C@H](C2Cc3ccccc3C2)C(=O)N1[C@@H](C(=O)Nc1ccccc1OCc1ccccc1)c1ccc(F)cc1F | 67% (active) | 12% | 5 | 90% (active) | inactive | inactive | inactive | inactive
COc1cc(-c2cc3cc(Cl)c(Cl)cc3[nH]2)ccc1C(=O)NCCC1CCCN1C (stereo not given) | 41% | 20% | -5 | 91% (active) | inactive | inactive | inactive | inactive
COc1cc(Cc2cnc(N)nc2N)cc(OCCCN2C(=O)c3ccccc3C2=O)c1OC | -3% | -1% | 1 | 96% (active) | inactive | inactive | inactive | inactive
Cc1ccccc1NC(=O)NC1CCN(CCCCCNC(=O)/C=C/c2ccc(Cl)c(Cl)c2)CC1 | 20% | 13% | -6 | 102% (active) | inactive | inactive | inactive | inactive
O=C(NC(Nc1ccc([N+](=O)[O-])cc1)C(Cl)(Cl)Cl)c1ccc(Cl)cc1 (stereo not given) | 94% (active) | 21% | 4 | 98% (active) | inactive | inactive | inactive | inactive
CC(C)=C(C(=O)OCc1ccccc1)N1C(=O)[C@@H](NC(c2ccccc2)(c2ccccc2)c2ccccc2)[C@H]1[S@@](=O)CC(=O)OC(C)(C)C | 78% (active) | -2% | -4 | 92% (active) | inactive | inactive | inactive | inactive
c1cc(Cc2ccc(Nc3c4ccccc4nc4ccccc34)cc2)cc(Nc2c3ccccc3nc3ccccc23)c1 | 100% (active) | 91% (active) | -5 | 100% (active) | inactive | inactive | inactive | inactive
Cc1[nH]c(C)c(-c2ccc(-c3ccc(OC(F)(F)F)cc3)cc2)c(=O)c1Cl | 97% (active) | 24% | 1 | 98% (active) | inactive | inactive | inactive | inactive
c1ccc(-c2cc(NCCNc3cc(-c4ccccc4)nc4ccccc34)c3ccccc3n2)cc1 | 11% | -2% | 0 | 99% (active) | inactive | inactive | inactive | inactive
Cc1cccc2[nH]c(-c3cccc(-c4ccc(NC(=O)C5CC(=O)Nc6ccccc65)cc4)c3)nc12 (stereo not given) | 56% (active) | 15% | 3 | 87% (active) | inactive | inactive | inactive | inactive
CN1CCN(c2ccc3nccc(CCN4CCC(NCc5ccc6c(n5)NC(=O)CO6)CC4)c3n2)CC1 | 3% | 9% | -1 | 97% (active) | inactive | inactive | inactive | inactive
CN1CCN(CCCN(Cc2cccc(-c3ccc(CNC4CCCC4)cc3)c2)C(=O)/C=C/c2ccccc2)CC1 | 96% (active) | 62% (active) | -2 | 98% (active) | inactive | inactive | inactive | inactive
Cc1cc(NC2CCN(CC3CCCCC3)C2)nc(Nc2ccc(Cl)cc2)n1 (stereo not given) | 83% (active) | 26% | -2 | 98% (active) | inactive | inactive | inactive | inactive
CN1CCC(Oc2ccc(CN3CC[C@H](NC(=O)c4ccc(Cl)c(Cl)c4)C3)c3ccccc23)C1 (stereo not given in full) | 82% (active) | 52% (active) | 3 | 100% (active) | inactive | inactive | inactive | inactive
